Only some compounds are listed: those with a hit (about 4.2% of all), similar ones and a draw of the others.
TCR act: Activators of T cell receptors: qHTS campaign. 330,000 tested, under 10 active. Potency, µM (series often up to 9.22 µM), for the others: at the top dose activation of IL-2 secretion, hits mostly activators. primary human leukocytes, anti-CD3, IL-2 HTRF, 48 h; note: % of control where 0% means no effect
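Using a-CD3 beads without co-stimulation, primary human leukocytes were exposed to compounds for 48 hr. An HTRF IL-2 kit measured the cytokine, with europium-to-d2 energy transfer producing emission at 665nm upon 320nm excitation.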
Sfp inh: qHTS Assay for Inhibitors of Bacillus subtilis Sfp phosphopantetheinyl transferase (PPTase); 4'-phosphopantetheinyl transferase ffp (Bacillus subtilis), Q9F4F7; Potency, µM, for the others: largest response in the series, negative = inhibition, actives largely listed as inhibitors; Biochemical Sfp PPTase activity, qHTS; 310,000 tested, 3.5% active;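 note: the enzyme is Sfp with the accession as filed and its product quenches rhodamine fluorescence; potency is the fitted concentration of half-maximal effect; 0% = enzyme reaction without inhibitor and -100% = no enzyme wells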
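Step 1, compound plus 15 nM Sfp-PPTase, 15 min, room temperature. Step 2, add rhodamine-CoA (5 uM) and BHQ-2-YbbR (12.5 uM). Step 3, read 525/598 nm fluorescence at 0 and 30 min.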
uPA surface inh: qHTS for Inhibitors of Cell Surface uPA Generation | cell surface uPA generation assay, qHTS | 330,000 tested, 0.31% active | Potency, µM (top dose mostly 38.3 µM), for inactives: at the highest dose activity change, negative = inhibition, actives largely listed as inhibitors | AID 540303, 2011; active = well fitted inhibition curve with a large enough effect; inconclusive = small, poorly fitted or top-dose-only effect; inactive = no such curve, though single readings can be large or run the other way; tested in mouse RAW 264.7 cells; note: potency is the fitted concentration of half-maximal effect; % is set by controls: 0 for no effect and ±100 for the full control effect; nearly all actives have a fitted effect of over 55% in size
ClpP mod: qHTS Assay for Activators of ClpP. 340,000 tested, 1.9% active. Potency, µM (titrated, usually from 57.5 µM), without a hit: top-dose activity change, negative = active. purified B. subtilis ClpP, FRET peptide cleavage, 20 min. ATP-dependent Clp protease proteolytic subunit (Bacillus subtilis (strain 168)), P80244; active = well fitted falling curve with a large enough effect; inconclusive = small, poorly fitted or top-dose-only effect; inactive = no such curve, though single readings can be large or run the other way; note: potency is the fitted concentration of half-maximal effect; the source files actives as falling curves though it sought activators and does not explain the sign; nearly all actives have a fitted effect of over 65% in size
Target sequence (P80244 whole entry, looked up): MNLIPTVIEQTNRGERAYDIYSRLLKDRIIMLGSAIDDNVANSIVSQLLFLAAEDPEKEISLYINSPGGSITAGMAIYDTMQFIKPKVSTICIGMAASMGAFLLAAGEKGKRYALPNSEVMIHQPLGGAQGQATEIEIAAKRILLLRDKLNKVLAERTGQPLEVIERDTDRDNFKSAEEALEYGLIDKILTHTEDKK
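Buffer: 100 mM Tris/HCl pH8, 100 mM KCl, 0.05% low protease BSA, 2.5% glycerol, 0.01% Tween-20. ClpP 10 microg/mL final; 20 min RT; delta FRET normalized to ADEP and DMSO controls.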
* marks the source's active call; other numbers are inactive results; u = inconclusive; x = no result given; ! = not confirmed by another sample; [ ] = remark or other dose. Unless noted, calls come from the whole dose curve; as a rule, active = well fitted curve in the direction sought with a large enough effect; inconclusive = small, poorly fitted or top-dose-only effect, or another doubt; inactive = no such curve, though single readings can be large; an effect the other way counts as inactive or inconclusive.

SMILES	TCR act	Sfp inh	uPA surface inh	ClpP mod
Cc1cc2cc(C(c3nnnn3C3CCCC3)N(Cc3cccnc3)Cc3ccco3)c(=O)[nH]c2cc1C (centres undefined)	-2%	56µM*	x	u
COc1ccccc1-c1cc2ccccc2[nH]1	3%[46.1 µM]	-2%	3%	40µM*
O=C(O)C(=Cc1cccc([N+](=O)[O-])c1)c1ccc(Cl)cc1	8%	x	0%	25µM*
CCSc1nnc(NC(=O)C(C(F)(F)F)C(F)(F)F)s1	2%	4%	-3%	1%
c1cn2c(NC3CCCCC3)c(-c3ccc(SC4CCCCC4)cc3)nc2cn1	-7%	x	-17%	-22%
CC(C)C(=O)N(c1ccc2oc(=O)sc2c1)S(=O)(=O)c1ccccc1	x	18µM*	x	0%
Cc1sc(C(C2C(=O)CC(C)(C)CC2=O)C2C(=O)CC(C)(C)CC2=O)cc1[N+](=O)[O-]	-3%	6.3µM*	-3%	1%
COc1ccc(CCNC(=O)c2ccc(CN3CCC(Cc4ccccc4)CC3)cc2)cc1OC	-6%[46.1 µM]	14%	-1%	3%
CCOC(=O)c1cccc(NC(=O)c2ncoc2-c2ccco2)c1	x	x	x	-7%
CCCOc1cccc(C2c3c(oc4ccc(F)cc4c3=O)C(=O)N2CCc2ccc(OC)cc2)c1 (centres undefined)	x	x	x	-1%
O=C1CSC(=S)N1/N=C/c1ccc(O)c(O)c1O	-4%	3.2µM*	-3%	-1%
CNc1nc(NCc2ccco2)c2ccccc2n1	x	x	x	4%
COc1cccc(OCc2nc3ccccc3n2CCOc2ccc(C)cc2)c1	x	x	x	-1%
CCN1C(=S)SC(=O)C1=C1C=C(C)N(CCOC)C(C)=C1	x	50µM*	x	x
Cc1ccccc1Cn1c(CN2CCC(C(=O)NCCN(C)C)CC2)cc2ccccc21	x	x	x	-2%
CCC(Sc1ncccc1C(=O)Oc1cccc([N+](=O)[O-])c1)C(=O)Nc1ccccc1OC (centres undefined)	3%[46.1 µM]	6%	-4%	35µM*
c1ccc2c(c1)nnn2Cc1nnc2sc(-c3ccncc3)nn12	3%	40µM*	x	-6%
CCOc1cc(C2C3=C(CCCC3=O)N(CCC(=O)O)C3=C2C(=O)CCC3)ccc1OS(=O)(=O)c1ccc(C)cc1	-1%[46.1 µM]	9%	1%	u
CC(=O)c1ccc[n+](CC(=O)c2ccc(F)cc2)c1	x	x	x	1%
COc1ccc(COCC(O)CN2CCc3ccccc3C2)cc1OC (centres undefined)	2%	11%	-1%	28µM*
COc1ccc(NC(=S)NNC(=O)CNc2ccc(Cl)cc2)cc1	-33%	79µM*	8%	2%
COc1ccc(NC(=O)C(C)n2nc(-c3ccc(C)c(C)c3)ccc2=O)cc1OC (centres undefined)	x	x	x	2%
O=C(c1ccccc1)c1cc(Cl)ccc1N1C(=O)C=CC1=O	x	3.2µM*	-10%	x
O=C(CNC(=O)c1ccccc1)OCC(=O)c1cccc2ccccc12	x	x	x	-1%
CC(=O)c1c(C)nc2nc(-c3ccccc3)nn2c1C	x	x	x	-3%
SMILES	TCR act	Sfp inh	uPA surface inh	ClpP mod
CC(OC(=O)c1ccccc1NCc1ccco1)C(=O)Nc1ncc(Cl)cc1Cl (centres undefined)	1%	-15%	0%	32µM*
Cc1cc(C(=O)N/N=C/c2ccc(N(C)C)o2)cs1	6%	13µM*	-21%	-1%
Cc1ccc(C)c(Cn2c(=O)cc(C)c3c(C)nn(-c4cccc(F)c4)c32)c1	x	x	x	-1%
CCc1cccc(C)c1NC(=O)CN(C)S(=O)(=O)c1cccc2nsnc12	x	x	x	1%
CCc1c(C)nc2c(OC)cccc2c1SCCC(=O)O	-13%[46.1 µM]	-11%	1%	u
CC1=C(C#N)C(c2ccc(O)cc2)C2=C(CCCC2=O)N1 (centres undefined)	-5%	13%	4%	x
Cc1sc(NC(=O)CS(=O)(=O)c2ccccc2)c(C(N)=O)c1C	2%	x	4%	28µM*
Cc1ccc(CNC(=O)c2ccccc2N)cc1	x	10%	9%	28µM*
O=C(CSc1nc2ccccc2o1)N/N=C/c1ccc(O)c(O)c1	-3%	u	6.3µM*	-8%
CCOC(=O)C1CCN(Cc2c(O)ccc3ccccc23)CC1	2%[46.1 µM]	-9%	x	28µM*
CC(C)Oc1ccc(CNC(=O)c2cc3cccc4c3n2CC(C)S4)cc1 (centres undefined)	x	x	x	32µM*
CCOc1ccc(NC(=O)C(c2ccccn2)N(C(=O)CCl)c2ccc(OCC)cc2)cc1 (centres undefined)	-1%[46.1 µM]	40µM*	-5%	-8%
CCC(C)(C)n1nnnc1C(c1cc2cccc(C)c2[nH]c1=O)N1CCCC1 (centres undefined)	3%	-23%	x	-20%
C/C(=N/Nc1nc(-c2ccc(Cl)cc2)cs1)c1cccs1	-3%	40µM*	2%	2%
C=CCn1c(C)cc(-c2csc(N)n2)c1C	4%	40µM*	x	0%
CC(C)CN(CC(C)C)C1=N/C(=C\c2ccco2)C(=O)N1c1ccccc1	-3%	32µM*	7%	-10%
Cc1ccccc1-c1cncnc1NCc1cccnc1	x	79µM*	x	x
CC(=O)Nc1ccc(S(=O)(=O)c2cc(O)ccc2O)cc1	5%	-22%	2%	x
Cc1cccc(C)c1NC(=O)C(c1ccnc2ccccc12)N1CCN(CCN(C)C)CC1 (centres undefined)	x	x	x	-3%
CCN(CC)CCOC(=O)c1ccc(N/C=C(/C#N)c2nc(-c3ccc4c(c3)OCO4)cs2)cc1	5%	20µM*	-1%	x
O=C(NC1CCSc2ccccc21)c1cc(S(=O)(=O)N2CCOCC2)ccc1F (centres undefined)	4%	21%	-8%	-2%
C=CCOC(=O)/C=C/C(=O)NC(N)=O	11%	20µM*	7%	2%
CSc1nc2nc3c(cn2n1)C(=O)CC(c1ccccc1)C3 (centres undefined)	x	6%	9%	1%
CC(=O)N[C@H](CS)C(=O)O	x	-39%	x	x
CC(=O)Nc1ccc(SCCN2CCN(CCc3ccccc3)CCC2=O)cc1	x	50µM*	x	x
COc1ccc(CC(=O)NNC(=O)c2ccccn2)cc1	2%	23%	-8%	x
Cc1ccc(-c2csc(N)n2)s1	7%	35µM*	-3%	-2%
CC(=O)Nc1ccc(-c2csc(NC(=O)CC(NC(C)=O)c3ccccc3)n2)cc1 (centres undefined)	-28%	u	4%	x
Cc1ccc(C(=O)NCCc2cccs2)cc1	-1%	19%	5µM*	-1%
COc1ccc(C(=O)NCC(=O)OCC(=O)c2ccc3ccccc3c2)cc1	x	x	x	-2%
